# Bioassay records as filed in PubChem.
# Sampled rows, rich in hits. Any-hit rate of the full collection: about 10%.
# CtBP-E1A blk: blocks the CtBP interaction with E1A; AlphaScreen GST-E1A/His-CtBP binding, 1536-well; active compounds read low; activity change, % (concentration not given with the values); 0.49% of 340,000 active; in the data active = activity change below about -65%; inconclusive = mostly about -30% to -63%; also: % is scaled to controls: 0 for no effect and ±100 for the full control effect
#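 In 5 uL wells, 23 nL compound meets equimolar GST-E1A and His-CtBP (5X stock 125 nM each) for 2 h, 37 °C. Beads (5X, 50 ug/mL) then 1 h, 37 °C, dark.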
# JMJD2A Tudor: JMJD2A Tudor domain (human) inhibition | O75164 | AlphaScreen JMJD2A-Tudor / H3K4me3 peptide binding | Potency, µM (highest dose often 114 µM), without a hit: top-dose activity change, negative = inhibition, usual class: inhibitors | 4.4% of 390,000 active | AID 504339; also: potency is read from the fitted curve at half-maximal effect; % is scaled to controls: 0 for no effect and ±100 for the full control effect; nearly all actives have a fitted effect of over 50% in size
# Target sequence (O75164 whole entry, looked up, the tested form may be a part): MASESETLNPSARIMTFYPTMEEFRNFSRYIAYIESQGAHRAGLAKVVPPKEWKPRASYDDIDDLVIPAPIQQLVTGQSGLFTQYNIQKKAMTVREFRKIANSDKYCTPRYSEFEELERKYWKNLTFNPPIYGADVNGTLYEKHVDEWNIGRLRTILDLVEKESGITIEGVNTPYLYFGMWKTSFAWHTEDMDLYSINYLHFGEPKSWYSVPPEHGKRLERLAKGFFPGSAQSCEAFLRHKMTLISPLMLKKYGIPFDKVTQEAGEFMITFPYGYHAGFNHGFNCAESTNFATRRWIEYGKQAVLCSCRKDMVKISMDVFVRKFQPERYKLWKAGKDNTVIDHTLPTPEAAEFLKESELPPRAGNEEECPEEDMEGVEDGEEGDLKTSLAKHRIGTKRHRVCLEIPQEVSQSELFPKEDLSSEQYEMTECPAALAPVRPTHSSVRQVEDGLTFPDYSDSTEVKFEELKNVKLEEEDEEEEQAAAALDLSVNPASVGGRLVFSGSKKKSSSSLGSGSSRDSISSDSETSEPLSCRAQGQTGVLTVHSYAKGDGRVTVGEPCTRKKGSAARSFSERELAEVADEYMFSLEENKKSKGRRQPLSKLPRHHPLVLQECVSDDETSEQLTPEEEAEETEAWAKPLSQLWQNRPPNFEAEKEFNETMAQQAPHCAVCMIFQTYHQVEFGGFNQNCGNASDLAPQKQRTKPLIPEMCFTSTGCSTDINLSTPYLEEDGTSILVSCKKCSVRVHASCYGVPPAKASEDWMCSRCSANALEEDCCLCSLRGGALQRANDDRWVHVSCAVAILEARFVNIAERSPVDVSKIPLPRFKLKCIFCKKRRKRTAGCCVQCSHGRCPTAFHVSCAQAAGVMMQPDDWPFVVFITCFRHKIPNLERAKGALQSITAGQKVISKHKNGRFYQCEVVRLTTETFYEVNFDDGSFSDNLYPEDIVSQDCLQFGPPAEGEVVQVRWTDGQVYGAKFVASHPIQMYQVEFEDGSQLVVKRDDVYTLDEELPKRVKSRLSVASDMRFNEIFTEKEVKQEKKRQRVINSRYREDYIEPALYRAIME
# Six1-Eya2 inh: inhibitors of human Six1/Eya2 interaction; AlphaScreen GST-Six1/His-Eya2 binding, biochemical; active compounds read low; 0.56% of 360,000 active; Q15475+O00167; activity change, % (no concentration beside the values); in the data active = activity change below about -65%; inconclusive = mostly about -30% to -63%; also: % is scaled to controls: 0 for no effect and ±100 for the full control effect
#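 AlphaScreen luminescence read after one hour at 37 °C in darkness. Pin-transferred compounds met GST-Six1 and His-Eya2 protein (5X stock 250 nM/500 nM) plus glutathione donor and Ni-chelate acceptor beads (5X, 50 ug/mL).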
# HP1b chromo inh: inhibitors of HP1-beta chromodomain binding to methylated histone tails | 0.56% of 390,000 active | Potency, µM (highest dose often 114 µM), without a hit: top-dose activity change, negative = inhibition, usual class: inhibitors | AlphaScreen HP1-beta / biotin-H3K9me3 peptide binding | AID 540317; also: potency is read from the fitted curve at half-maximal effect; nearly all actives have a fitted effect of over 70% in size
#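 Compound inhibition of the preformed complex between 50 nM HP1-beta and 50 nM biotinylated H3K9me3 peptide was read by AlphaScreen. Buffer was PBS pH 7.4 with 0.01% Tween-20. Incubations ran 30 min at room temperature, with 10 ug/mL donor/acceptor beads.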
# G9a inh: inhibitors of human histone lysine methyltransferase G9a. 8.8% of 350,000 active. Potency, µM (titrated, usually from 102 µM), for the others: at the top dose activity, negative = inhibition, actives largely listed as inhibitors. G9a H3K9 monomethylation, AlphaScreen, 2 h. AID 504332; also: potency is read from the fitted curve at half-maximal effect; % is scaled to controls: 0 for no effect and ±100 for the full control effect; nearly all actives have a fitted effect of over 75% in size
#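 AlphaScreen read-out: biotin-H3K9 peptide (500 nM) methylation by 20 nM enzyme with 20 uM SAM, 2 h at room temperature after 15 min compound preincubation; anti-monomethyl H3K9 antibody plus donor/acceptor beads, 10 min dark.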
# BAZ2B inh: BAZ2B (human) inhibition | AlphaScreen BAZ2B-H3K14Ac peptide displacement | Q9UIF8 | AID 504333 | Potency, µM (series often up to 114 µM), for inactives: at the highest dose activity change, negative = inhibition, usual class: inhibitors | 4.4% of 360,000 active; also: potency is read from the fitted curve at half-maximal effect; % is scaled to controls: 0 for no effect and ±100 for the full control effect; nearly all actives have a fitted effect of over 60% in size
#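 In this displacement format the biotinylated H3(5-23) peptide acetylated at Lys14 serves as ligand at 50 nM, with BAZ2B at 50 nM in PBS pH 7.4 containing 0.01% Tween-20. Donor and acceptor beads are 10 ug/mL final.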
# * hit, by the source's call; ? = inconclusive; . = not tested or not shown; [ ] = dose if it differs, or a comment. Unless noted, calls follow the shape of the dose curve; as a rule, active = well fitted inhibition curve with a large enough effect; inconclusive = small, poorly fitted or top-dose-only effect; inactive = no such curve, though single readings can be large or run the other way.
SMILES,CtBP-E1A blk,JMJD2A Tudor,Six1-Eya2 inh,HP1b chromo inh,G9a inh,BAZ2B inh
COCCCNC(=O)N1CCN(c2nnc(C)c3c(C)n(-c4ccc(Cl)cc4)nc23)CC1,.,-17.3%,.,14.7%,6.4%[59 µM],-2.2%
COc1cccc(NC(=O)Cn2c(CCC(=O)O)ccc2-c2cccs2)c1,-6.5,-19.7%,-8.3,-14.0%,-7.0%,-22.2%
CCCOc1cccc(C2/C(=C(/O)c3ccc(F)cc3)C(=O)C(=O)N2CCN(C)C)c1 (stereo not given),-4.0,79.4µM*,3.0,-2.7%,?,-3.0%
COc1ccc(C)cc1NC(=O)CSc1ncc2c(n1)-c1ccc(Cl)cc1N(Cc1ccccc1)S2(=O)=O,.,-33.1%,.,-21.3%,-31.1%[59 µM],50.1µM*
Cc1cccc(C)c1N1C(=O)CCC(C)(C)C1=O,3.8,10.3%,4.4,40.6%,23.8%,0.1%
COc1ccc(NC(=O)Nc2cccc3ccccc23)cc1S(N)(=O)=O,-9.2,-8.1%,-2.8,20.9%,-8.2%,-9.7%
COc1ccc(/C=N/NC(=O)c2cccnc2)cc1CN1CCc2ccccc2C1,-19.7,-30.6%,-13.2,-0.9%,-1.2%[59 µM],-34.1%
Nc1ccccc1NC(=O)CCn1c(=S)[nH]c2ccccc2c1=O,-4.0,-6.2%,0.3,54.6%,44.7µM*,-4.8%
O=C1C=C(O)c2cccc(O)c2C1=O,-8.4,?,-8.3,11.8%,-139.2%[59 µM],?
CCc1nc2ccc(C(=O)Nc3ccc4c(c3)OCC(=O)N4)cn2c1N(C)C(=O)C1CCCCC1,-8.1,.,1.4,.,.,.
CN(CC(=O)O)c1ccc(S(=O)(=O)N2CCOCC2)cc1[N+](=O)[O-],-22.9,-5.3%[57.1 µM],3.1,50.4%,42.2%,12.2%
Cc1ccc2nc3c(nc2c1C)C(O)=C3O,-11.0,-18.1%,-9.0,?,12.6µM*,-3.4%
CCCN1C(C(=O)c2ccccc2)=C(OC(=O)COc2ccc(C)cc2)c2ccccc2S1(=O)=O,.,?,.,-7.0%,?,?
CC(=O)NC(c1ccco1)c1cc(Cl)c2ccccc2c1O (stereo not given),.,-30.2%,.,14.1%,-49.3%[12.7 µM],-10.6%
CCN1C(C(=O)c2ccccc2)=C(OC(=O)COc2ccc(C)cc2)c2ccccc2S1(=O)=O,.,50.1µM*,.,-3.1%,15.8µM*,?
C=CCN1C(c2cccc(C(F)(F)F)c2)=CS/C1=C(/C#N)c1nnc(N2CCOCC2)n1-c1ccccc1,-5.9,50.1µM*,-7.0,0.4%,79.4µM*,50.1µM*
CCOC(=O)[C@]12CCCC=C1N(Cc1cccc3ccccc13)C(=O)[C@H](CC(=O)N1CCCC1)C2,-7.1,.,0.4,.,.,.
Cc1ccc(S(=O)(=O)Nc2cccc3ncccc23)s1,-81.4*,-7.6%[11.4 µM],-86.2*,-9.5%,-12.0%[59 µM],?
O=C(C1CCN(Cc2ccc(F)cc2)CC1)N1CCN(C/C=C/c2ccccc2)CC1,11.5,20µM*,8.7,?,50.1µM*,50.1µM*
Cc1cccc(CC2SC(N)=NC2=O)c1 (stereo not given),6.9,-9.0%,4.4,-8.3%,50.1µM*,1.1%
COc1cccc(N2C(=O)[C@H]3C(C(=O)c4cnccn4)=NN[C@H]3C2=O)c1,-1.3,50.1µM*,-9.3,45.7%,?,50.1µM*
COc1ccc2[nH]c(C)c(CCNC(=S)Nc3ccccc3C)c2c1,0.0,89.1µM*,-8.2,?,50.1µM*,44.7µM*
O=C(C[n+]1cc(-c2ccc(F)cc2)n2c1CCC2)Nc1nc(-c2ccccc2)cs1,?,-30.8%,?,8.2%,-10.8%[59 µM],-27.6%
COc1ccc(/C=C/C(=O)Nc2ccc3nc4c(c(Nc5ccc(OC)c(OC)c5)c3c2)CCCC4)cc1,.,22.4µM*,.,?,8.91µM*,8.91µM*
CC1CCN(S(=O)(=O)c2ccc(NC(=O)CN3CCCC3)cc2)CC1,-13.7,3.98µM*,14.0,-26.3%,10µM*,70.8µM*
SMILES,CtBP-E1A blk,JMJD2A Tudor,Six1-Eya2 inh,HP1b chromo inh,G9a inh,BAZ2B inh
Oc1ccc(Br)cc1/C=N/N1CCN(Cc2ccccc2)CC1,-24.7,?,-22.6,-20.0%,12.2%[0.501 µM],?
COc1ccc(S(=O)(=O)NCc2ccccn2)cc1Br,-1.7,-18.8%,-0.4,40.1%,.,11.4%
COc1ccc(NC(=O)C2Cc3c(-c4ccccc4Oc4ccccc4)ccnc3O2)cc1OC (stereo not given),-16.2,.,-21.9,.,.,.
N=C1c2ccccc2CN1NC(=O)COc1ccc(Cl)cc1,-7.9,-2.7%,7.8,23.6%,35.5µM*,-12.3%
COc1ccccc1CNC(=O)COc1cc(=O)n(C)c2ccccc12,.,-13.8%,.,4.5%,3.1%[59 µM],-7.3%
CCC(Oc1ccc(F)cc1)C(=O)Nc1c(C(=O)c2ccc(C)cc2)oc2ccccc12 (stereo not given),.,14.1%,.,90.9%,16.3%[59 µM],6.6%
COCc1cc(C2C(C(=O)c3ccco3)=C(O)C(=O)N2CCOCCO)ccc1O (stereo not given),5.8,50.1µM*,3.4,-7.1%,?,?
Cc1cc(C)c(OCCN(C)Cc2ccccc2)c(Br)c1,14.3,-0.4%,6.7,53.6%,19.8%[59 µM],6.2%
O=C(NC1CCCN(c2ccc(C(F)(F)F)cn2)C1)c1ccncc1 (stereo not given),4.8,-9.0%,-0.1,23.6%,-0.2%,-3.1%
CCN1/C(=C/c2ccc3ccccc3[n+]2CC)C=Cc2ccccc21,?,35.5µM*,-70.4*,17.8µM*,11.2µM*,?
COc1ccc(CN=C2NC(=O)CC(C(=O)Nc3ccccc3C)S2)cc1 (stereo not given),-2.3,4.0%,-2.8,22.4%,?,2.6%
COc1cc(NC(=O)c2ccc(F)cc2)c(OC)cc1NC(=O)CN1CCCCC1,10.9,-19.1%,-21.6,16.2%,50.1µM*,-17.8%
Cc1ccc(C(=O)NC(=S)Nn2cnnc2)cc1,11.3,0.0%,-2.9,-8.0%,10µM*,-25.3%
CC(N)c1csc(Nc2cc(Oc3ccccc3)ncn2)n1 (stereo not given),-68.3*,.,?,.,.,.
O=C1CSC(c2ccccc2F)N1CCN1CCCCC1 (stereo not given),1.1,-11.7%,0.7,34.6%,79.4µM*,-36.7%
